# Laboratory results published in PubChem BioAssay (NCI).
# “And” between values parts separate entries of the source, which are not always exact repeats. Identical values can stand only once. About 83,000 compounds went through this panel and 20% of them were active in at least one assay; those are over-represented in the sample as a whole.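 The endpoint reported here, percent growth, reads 100 for growth as untreated, 0 for no net growth and -100 for all cells dead.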 The source made the active and inactive calls. Rule for the calls: active = growth percent below 10; inactive = the rest.
# System: A549/ATCC NSCLC
# Assay: NCI-60 one-dose screen, 48 h (100 = growth as untreated, 0 = no growth, -100 = all killed)
# Details: 10 µM unless noted
row,Compound,growth
1,Cc1cc(O)c(C(C)C)cc1N,109% (inactive) and 110% (inactive)
2,O=C(c1ccc(Cl)cc1)C(NCCO)c1ccc(Cl)cc1 (stereo not drawn),96.8% (inactive) and 93.8% (inactive)
3,O=C(O)CN(CCN(CC(=O)O)CC(=O)O)CCN(CC(=O)O)CC(=O)O,-85.5% (active) and 106% (inactive) and 98.9% (inactive)
4,O=S1(=O)CC(Br)C(Br)C1 (stereo not drawn),95.4% (inactive) and 95% (inactive)
5,Cc1ccc(S(=O)(=O)Nc2ccc3cc([N+](=O)[O-])ccc3c2[N+](=O)[O-])cc1,77.7% (inactive) and 91.2% (inactive)
6,O=C(O)CSCc1nc2ccccc2[nH]1,110% (inactive)
7,CCc1c(CC(=O)O)c2cc(C)ccc2n1Cc1ccc(Cl)cc1,89.1% (inactive) and 87.3% (inactive)
8,COc1cc(/C=N/Nc2nc3c([nH]2)c(=O)n(C)c(=O)n3C)ccc1O,105% (inactive) and 97.8% (inactive)
9,O=C1C2=C(C(=O)c3ccccc31)C(O)(S(=O)(=O)O)C(O)(S(=O)(=O)O)C1N=CC=CC21 (stereo not drawn),35.8% (inactive) and 22.1% (inactive)
10,COc1c(/C(C)=N/N=c2sc(C(C)=O)nn2-c2ccc(Cl)cc2)c(Oc2ccccc2)c(OC)c2occc12,108% (inactive) and 102% (inactive)
11,O=[N+]([O-])c1ccccc1N(S(=O)(=O)c1ccccc1)S(=O)(=O)c1ccccc1,91.3% (inactive) and 80.2% (inactive)
12,CCOc1ccc2c(S(=O)(=O)O)cccc2c1[N+](=O)[O-],97.2% (inactive) and 101% (inactive)
13,CC1=C(/C=C/C(C)=C/C=C/C(C)=C/C(=O)O)C(C)(C)CCC1,73.4% (inactive) and 88.2% (inactive) and 80.3% (inactive)
14,CCN(CC)C(=O)c1cccnc1,102% (inactive)
15,COc1ccc(S(=O)(=O)N2CCOCC2)cc1NC(=O)c1[nH]c(C)c2c1CCCCC2=O,97.2% (inactive) and 61.7% (inactive)
16,CCC(=O)C(CC)c1cccc(OC)c1 (stereo not drawn),106% (inactive)

row,Compound,growth
1,Cn1cc(-c2cc3c(Nc4ccc(CC(=O)Nc5cc(C(C)(C)C)on5)cc4)ncnc3[nH]2)cn1,4.17% (active) and 8.31% (active)
2,C[N+](C)(C)CN1C(=O)c2ccccc2C1=O,99.8% (inactive)
3,O=[N+]([O-])c1ccc2nc3c4ccccc4c4ccccc4c3nc2c1,69.1% (inactive)
4,COc1ccccc1/C=N\N=C(N/N=C/c1ccccc1OC)N/N=C/c1ccccc1OC,61.1% (inactive) and 27.1% (inactive)
5,CN(C)c1ccc(C(Cc2ccc3ccccc3n2)Cc2ccc3ccccc3n2)cc1,45% (inactive) and 91.1% (inactive)
6,CO/N=C/C=C\C(=O)N/C=C/C[C@H]1/C=C/[C@H](O)/C=C\C=C\c2cccc(O)c2C(=O)O1,18.1% (inactive) and 12% (inactive)
7,CCN(CC)CCCC(C)Nc1cnc(C(=O)Nc2cc(F)cc3cccnc23)cn1 (stereo not drawn),58% (inactive) and 18.9% (inactive)
8,O=[N+]([O-])c1ccc(N/N=C\c2cc(Br)ccc2O)nc1,21.4% (inactive)
9,COc1ccc(NC(=S)Nc2ccccn2)cc1,101% (inactive)
10,CN(C)c1ccc(/C=C(\C#N)c2ccccc2)cc1,24.3% (inactive) and 31.2% (inactive) and 24.9% (inactive)
11,CN(C)CCCN1c2ccccc2Sc2ccc(Cl)cc21,103% (inactive) and 94.4% (inactive)
12,O=S(=O)(Nc1ccccc1)C1CCCCC1,98.7% (inactive) and 108% (inactive)
13,CC1=C(/C=C/C(C)=C/C=C/C(C)=C/C(=O)Nc2ccc(O)cc2)C(C)(C)CCC1,55.9% (inactive)
14,CCCCCCCCCCCCCCCCOc1ccc(C)cc1,102% (inactive)
15,COc1cc(C(=O)N/N=C/c2ccc(N(C)C)cc2)cc(OC)c1OC,18.4% (inactive)
16,CC1(c2ccc3ccccc3c2)CCC(=O)O1 (stereo not drawn),101% (inactive)

# System: 786-0 renal
# Assay: as above
# Details: 10 µM
row,Compound,growth
1,CNC(=O)c1cc(Oc2ccc(CC(=O)Nc3cc(C(C)(C)C)nn3C)cc2)ccn1,100% (inactive)
2,CC#C[C@]1(O)CC[C@H]2[C@@H]3CCC4=CC(=O)CCC4=C3[C@@H](c3ccc4c(c3)OCO4)C[C@@]21C,69.5% (inactive)
3,CCc1ccccc1-n1c(N)c(C#N)c(-c2ccc(OC)c(OC)c2)c(C#N)c1=O,107% (inactive)

# Same assay, conditions: 10 µM unless noted
row,Compound,growth
1,Cc1cc(O)c(C(C)C)cc1N,97.2% (inactive) and 105% (inactive)
2,O=C(c1ccc(Cl)cc1)C(NCCO)c1ccc(Cl)cc1 (stereo not drawn),97.8% (inactive) and 93.3% (inactive)
3,O=C(O)CN(CCN(CC(=O)O)CC(=O)O)CCN(CC(=O)O)CC(=O)O,-20.3% (active) and 102% (inactive) and 105% (inactive)
4,O=S1(=O)CC(Br)C(Br)C1 (stereo not drawn),101% (inactive) and 82.1% (inactive)
5,Cc1ccc(S(=O)(=O)Nc2ccc3cc([N+](=O)[O-])ccc3c2[N+](=O)[O-])cc1,72.2% (inactive) and 85.9% (inactive)
6,O=C(O)CSCc1nc2ccccc2[nH]1,103% (inactive)
7,CCc1c(CC(=O)O)c2cc(C)ccc2n1Cc1ccc(Cl)cc1,106% (inactive) and 47% (inactive)
8,COc1cc(/C=N/Nc2nc3c([nH]2)c(=O)n(C)c(=O)n3C)ccc1O,95.7% (inactive) and 112% (inactive)
9,O=C1C2=C(C(=O)c3ccccc31)C(O)(S(=O)(=O)O)C(O)(S(=O)(=O)O)C1N=CC=CC21 (stereo not drawn),32.7% (inactive) and 20.3% (inactive)
10,COc1c(/C(C)=N/N=c2sc(C(C)=O)nn2-c2ccc(Cl)cc2)c(Oc2ccccc2)c(OC)c2occc12,102% (inactive)
11,O=[N+]([O-])c1ccccc1N(S(=O)(=O)c1ccccc1)S(=O)(=O)c1ccccc1,109% (inactive)
12,CCOc1ccc2c(S(=O)(=O)O)cccc2c1[N+](=O)[O-],113% (inactive) and 111% (inactive)
13,CC1=C(/C=C/C(C)=C/C=C/C(C)=C/C(=O)O)C(C)(C)CCC1,96.6% (inactive) and 85.6% (inactive) and 102% (inactive)
14,CCN(CC)C(=O)c1cccnc1,99.4% (inactive)
15,COc1ccc(S(=O)(=O)N2CCOCC2)cc1NC(=O)c1[nH]c(C)c2c1CCCCC2=O,107% (inactive) and 93.4% (inactive)
16,CCC(=O)C(CC)c1cccc(OC)c1 (stereo not drawn),103% (inactive)
17,Cn1cc(-c2cc3c(Nc4ccc(CC(=O)Nc5cc(C(C)(C)C)on5)cc4)ncnc3[nH]2)cn1,5.07% (active) and 3.24% (active)

row,Compound,growth
1,C[N+](C)(C)CN1C(=O)c2ccccc2C1=O,104% (inactive)
2,O=[N+]([O-])c1ccc2nc3c4ccccc4c4ccccc4c3nc2c1,88.6% (inactive)
3,COc1ccccc1/C=N\N=C(N/N=C/c1ccccc1OC)N/N=C/c1ccccc1OC,74.4% (inactive) and 35.8% (inactive)
4,CN(C)c1ccc(C(Cc2ccc3ccccc3n2)Cc2ccc3ccccc3n2)cc1,31.4% (inactive) and 90.9% (inactive)
5,CO/N=C/C=C\C(=O)N/C=C/C[C@H]1/C=C/[C@H](O)/C=C\C=C\c2cccc(O)c2C(=O)O1,24.2% (inactive) and 18.7% (inactive)
6,CCN(CC)CCCC(C)Nc1cnc(C(=O)Nc2cc(F)cc3cccnc23)cn1 (stereo not drawn),68.4% (inactive) and -55.1% (active)
7,O=[N+]([O-])c1ccc(N/N=C\c2cc(Br)ccc2O)nc1,25.6% (inactive) and 35% (inactive)
8,COc1ccc(NC(=S)Nc2ccccn2)cc1,90.4% (inactive)
9,CN(C)c1ccc(/C=C(\C#N)c2ccccc2)cc1,44.7% (inactive) and 42.3% (inactive) and 45.6% (inactive)
10,CN(C)CCCN1c2ccccc2Sc2ccc(Cl)cc21,68% (inactive) and 106% (inactive) and 81.9% (inactive)
11,O=S(=O)(Nc1ccccc1)C1CCCCC1,105% (inactive) and 110% (inactive)
12,CC1=C(/C=C/C(C)=C/C=C/C(C)=C/C(=O)Nc2ccc(O)cc2)C(C)(C)CCC1,52.8% (inactive)
13,CCCCCCCCCCCCCCCCOc1ccc(C)cc1,107% (inactive)
14,COc1cc(C(=O)N/N=C/c2ccc(N(C)C)cc2)cc(OC)c1OC,42.2% (inactive)
15,CC1(c2ccc3ccccc3c2)CCC(=O)O1 (stereo not drawn),103% (inactive)
16,CCCCOc1cc(C(=O)NCCN(CC)CC)c2ccccc2n1,90.6% (inactive) and 99.9% (inactive)
